# Results from PubChem BioAssay AID1159580 (chemical genetic matrix, 2015).
# About 2,000 (36%) of roughly 5,500 compounds were called active. About 18% were inconclusive and are not listed. This is one part of the list. A number with no mark means an inactive call. No stated cut-off is given here; in the data, active means normalized growth mostly below about 0.91 (no sharp cut-off); inconclusive means no clear call, values can overlap the other calls; inactive means mostly above about 0.92.
# Experiment: chemical genetic growth profiling, strain panel (AID 1159580);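 further: tested at 20 µM; growth read once vehicle control cultures reached saturation at 30 °C; 1 = growth at the plate median or of vehicle wells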
# Conditions: growth OD
smiles,measurement,setting,value
CN1C2CCC1CC(OC(c1ccccc1)c1ccccc1)C2 (stereo not given),normalized growth,"S. cerevisiae deletion strains, locus YJR043C, strain POL32, stronger effect = lower value",0.95
same,normalized growth,"S. cerevisiae deletion strains, locus YJR075W, strain HOC1, stronger effect = lower value",0.847 (active)
same,normalized growth,"S. cerevisiae deletion strains, locus YKL009W, strain mrt4, stronger effect = lower value",0.918
same,normalized growth,"S. cerevisiae deletion strains, locus YKL068W, stronger effect = lower value",0.986
same,normalized growth,"S. cerevisiae deletion strains, locus YKL085W, strain MDH1 (second series), stronger effect = lower value",0.978
same,normalized growth,"S. cerevisiae deletion strains, locus YKL085W, strain MDH1, stronger effect = lower value",0.978
same,normalized growth,"S. cerevisiae deletion strains, locus YKL160W, strain elf1, stronger effect = lower value",1
same,normalized growth,"S. cerevisiae deletion strains, locus YKR001C, strain vps1, stronger effect = lower value",0.926
same,normalized growth,"S. cerevisiae deletion strains, locus YKR026C, strain gcn3, stronger effect = lower value",0.972
same,normalized growth,"S. cerevisiae deletion strains, locus YKR091W, strain srl3, stronger effect = lower value",0.971
same,normalized growth,"S. cerevisiae deletion strains, locus YLL001W, strain dnm1, stronger effect = lower value",1.01
same,normalized growth,"S. cerevisiae deletion strains, locus YLL026W, stronger effect = lower value",0.991
same,normalized growth,"S. cerevisiae deletion strains, locus YLL041C, strain sdh2, stronger effect = lower value",0.995
same,normalized growth,"S. cerevisiae deletion strains, locus YLR027C, strain aat2, stronger effect = lower value",0.989
same,normalized growth,"S. cerevisiae deletion strains, locus YLR039C, strain RIC1, stronger effect = lower value",0.795
same,normalized growth,"S. cerevisiae deletion strains, locus YLR058C, strain SHM2, stronger effect = lower value",0.91
same,normalized growth,"S. cerevisiae deletion strains, locus YLR102C, strain apc9, stronger effect = lower value",0.996
same,normalized growth,"S. cerevisiae deletion strains, locus YLR221C, strain rsa3, stronger effect = lower value",0.985
same,normalized growth,"S. cerevisiae deletion strains, locus YLR258W, strain gsy2, stronger effect = lower value",0.982
same,normalized growth,"S. cerevisiae deletion strains, locus YLR262C, strain YPT6 (second series), stronger effect = lower value",1.04
same,normalized growth,"S. cerevisiae deletion strains, locus YLR262C, strain YPT6, stronger effect = lower value",0.647
same,normalized growth,"S. cerevisiae deletion strains, locus YLR268W, strain sec22, stronger effect = lower value",0.96
same,normalized growth,"S. cerevisiae deletion strains, locus YLR320W, strain mms22, stronger effect = lower value",0.951
same,normalized growth,"S. cerevisiae deletion strains, locus YLR330W, strain CHS5, stronger effect = lower value",0.809 (active)
same,normalized growth,"S. cerevisiae deletion strains, locus YLR342W, strain FKS1 (second series), stronger effect = lower value",0.842
same,normalized growth,"S. cerevisiae deletion strains, locus YLR342W, strain FKS1, stronger effect = lower value",0.997
same,normalized growth,"S. cerevisiae deletion strains, locus YLR357W, strain rsc2, stronger effect = lower value",0.958
same,normalized growth,"S. cerevisiae deletion strains, locus YLR370C, strain arc18, stronger effect = lower value",0.987
same,normalized growth,"S. cerevisiae deletion strains, locus YLR371W, strain rom2, stronger effect = lower value",0.969
same,normalized growth,"S. cerevisiae deletion strains, locus YLR384C, strain iki3, stronger effect = lower value",0.999
same,normalized growth,"S. cerevisiae deletion strains, locus YLR418C, strain cdc73, stronger effect = lower value",0.814 (active)
same,normalized growth,"S. cerevisiae deletion strains, locus YML016C, strain PPZ1, stronger effect = lower value",0.981
same,normalized growth,"S. cerevisiae deletion strains, locus YML032C, strain rad52, stronger effect = lower value",0.979
same,normalized growth,"S. cerevisiae deletion strains, locus YML120C, strain ndi1, stronger effect = lower value",0.985
same,normalized growth,"S. cerevisiae deletion strains, locus YML124C, strain tub3, stronger effect = lower value",0.993
same,normalized growth,"S. cerevisiae deletion strains, locus YMR058W, strain fet3, stronger effect = lower value",0.978
same,normalized growth,"S. cerevisiae deletion strains, locus YMR078C, strain ctf18, stronger effect = lower value",0.954
same,normalized growth,"S. cerevisiae deletion strains, locus YMR125W, strain sto1, stronger effect = lower value",0.963
same,normalized growth,"S. cerevisiae deletion strains, locus YMR129W, stronger effect = lower value",0.984
same,normalized growth,"S. cerevisiae deletion strains, locus YMR205C, strain PFK2, stronger effect = lower value",0.969
same,normalized growth,"S. cerevisiae deletion strains, locus YMR223W, strain ubp8, stronger effect = lower value",0.948
same,normalized growth,"S. cerevisiae deletion strains, locus YMR231W, strain pep5, stronger effect = lower value",1
same,normalized growth,"S. cerevisiae deletion strains, locus YMR263W, strain SAP30, stronger effect = lower value",1
same,normalized growth,"S. cerevisiae deletion strains, locus YMR307W, strain GAS1, stronger effect = lower value",0.807
same,normalized growth,"S. cerevisiae deletion strains, locus YNL067W, strain RPL9B, stronger effect = lower value",0.898
same,normalized growth,"S. cerevisiae deletion strains, locus YNL071W, strain lat1, stronger effect = lower value",0.964
same,normalized growth,"S. cerevisiae deletion strains, locus YNL128W, strain TEP1, stronger effect = lower value",0.925
same,normalized growth,"S. cerevisiae deletion strains, locus YNL175C, strain NOP13, stronger effect = lower value",1.03
same,normalized growth,"S. cerevisiae deletion strains, locus YNL197C, strain WHI3, stronger effect = lower value",1.03
same,normalized growth,"S. cerevisiae deletion strains, locus YNL209W, strain ssb2, stronger effect = lower value",0.981
same,normalized growth,"S. cerevisiae deletion strains, locus YNL224C, strain SQS1, stronger effect = lower value",1.01
same,normalized growth,"S. cerevisiae deletion strains, locus YNL233W, strain BNI4, stronger effect = lower value",0.766 (active)
same,normalized growth,"S. cerevisiae deletion strains, locus YNL248C, strain rpa49, stronger effect = lower value",0.969
same,normalized growth,"S. cerevisiae deletion strains, locus YNL250W, strain rad50, stronger effect = lower value",0.971
same,normalized growth,"S. cerevisiae deletion strains, locus YNL271C, strain bni1, stronger effect = lower value",0.967
same,normalized growth,"S. cerevisiae deletion strains, locus YNL298W, strain CLA4, stronger effect = lower value",0.95
same,normalized growth,"S. cerevisiae deletion strains, locus YNL307C, strain MCK1, stronger effect = lower value",0.91
same,normalized growth,"S. cerevisiae deletion strains, locus YNL322C, strain KRE1 (second series), stronger effect = lower value",0.98
same,normalized growth,"S. cerevisiae deletion strains, locus YNL322C, strain KRE1, stronger effect = lower value",0.973
same,normalized growth,"S. cerevisiae deletion strains, locus YNR049C, strain mso1, stronger effect = lower value",0.984
same,normalized growth,"S. cerevisiae deletion strains, locus YNR052C, strain pop2, stronger effect = lower value",0.972
same,normalized growth,"S. cerevisiae deletion strains, locus YOL006C, strain TOP1, stronger effect = lower value",0.597
same,normalized growth,"S. cerevisiae deletion strains, locus YOL012C, strain htz1",1
same,normalized growth,"S. cerevisiae deletion strains, locus YOL147C, strain pex11, stronger effect = lower value",0.985
same,normalized growth,"S. cerevisiae deletion strains, locus YOR001W, strain rrp6, stronger effect = lower value",0.99
same,normalized growth,"S. cerevisiae deletion strains, locus YOR061W, strain CKA2, stronger effect = lower value",0.979
same,normalized growth,"S. cerevisiae deletion strains, locus YOR069W, strain VPS5, stronger effect = lower value",0.971
same,normalized growth,"S. cerevisiae deletion strains, locus YOR070C, strain gyp1, stronger effect = lower value",0.989
same,normalized growth,"S. cerevisiae deletion strains, locus YOR080W, strain dia2, stronger effect = lower value",0.989
same,normalized growth,"S. cerevisiae deletion strains, locus YOR083W, strain WHI5 (second series), stronger effect = lower value",0.998
same,normalized growth,"S. cerevisiae deletion strains, locus YOR083W, strain WHI5, stronger effect = lower value",0.998
same,normalized growth,"S. cerevisiae deletion strains, locus YOR106W, strain vam3, stronger effect = lower value",1
same,normalized growth,"S. cerevisiae deletion strains, locus YOR136W, strain idh2, stronger effect = lower value",0.972
same,normalized growth,"S. cerevisiae deletion strains, locus YOR144C, strain elg1, stronger effect = lower value",0.993
same,normalized growth,"S. cerevisiae deletion strains, locus YOR184W, strain ser1, stronger effect = lower value",0.774 (active)
same,normalized growth,"S. cerevisiae deletion strains, locus YOR265W, strain rbl2, stronger effect = lower value",0.988
same,normalized growth,"S. cerevisiae deletion strains, locus YOR270C, strain vph1, stronger effect = lower value",0.943
same,normalized growth,"S. cerevisiae deletion strains, locus YOR290C, strain snf2, stronger effect = lower value",0.967
same,normalized growth,"S. cerevisiae deletion strains, locus YOR316C, strain cot1, stronger effect = lower value",0.986
same,normalized growth,"S. cerevisiae deletion strains, locus YPL051W, strain arl3, stronger effect = lower value",0.995
same,normalized growth,"S. cerevisiae deletion strains, locus YPL078C, strain atp4, stronger effect = lower value",0.998
same,normalized growth,"S. cerevisiae deletion strains, locus YPL106C, strain sse1, stronger effect = lower value",0.912
same,normalized growth,"S. cerevisiae deletion strains, locus YPL240C, strain hsp82, stronger effect = lower value",0.995
same,normalized growth,"S. cerevisiae deletion strains, locus YPL241C, strain CIN2, stronger effect = lower value",0.999
same,normalized growth,"S. cerevisiae deletion strains, locus YPR119W, strain clb2, stronger effect = lower value",0.973
same,normalized growth,"S. cerevisiae deletion strains, locus YPR141C, strain kar3, stronger effect = lower value",0.966
same,normalized growth,"S. cerevisiae deletion strains, locus YPR163C, strain tif3, stronger effect = lower value",0.952
same,normalized growth,"S. cerevisiae deletion strains, locus YPR167C, strain met16, stronger effect = lower value",0.965
same,normalized growth,"S. cerevisiae deletion strains, strain wtn01, stronger effect = lower value",0.977
same,normalized growth,"S. cerevisiae strains, strain wild type, stronger effect = lower value",0.882 (active)
